Compounds with a hit are over-represented: about 2.4% of the library has one in this group of screens.
D2 ag-1: human D2 receptor agonism in beta-arrestin assay; activation, % (concentration not given with the values); DiscoveRx PathHunter D2 beta-arrestin, luminescence, 90 min; 100% = 57 uM dopamine signal; 360,000 compounds, 0.084% hits; P14416; in the data active = activation above about 40%
Target sequence (P14416 whole entry, looked up): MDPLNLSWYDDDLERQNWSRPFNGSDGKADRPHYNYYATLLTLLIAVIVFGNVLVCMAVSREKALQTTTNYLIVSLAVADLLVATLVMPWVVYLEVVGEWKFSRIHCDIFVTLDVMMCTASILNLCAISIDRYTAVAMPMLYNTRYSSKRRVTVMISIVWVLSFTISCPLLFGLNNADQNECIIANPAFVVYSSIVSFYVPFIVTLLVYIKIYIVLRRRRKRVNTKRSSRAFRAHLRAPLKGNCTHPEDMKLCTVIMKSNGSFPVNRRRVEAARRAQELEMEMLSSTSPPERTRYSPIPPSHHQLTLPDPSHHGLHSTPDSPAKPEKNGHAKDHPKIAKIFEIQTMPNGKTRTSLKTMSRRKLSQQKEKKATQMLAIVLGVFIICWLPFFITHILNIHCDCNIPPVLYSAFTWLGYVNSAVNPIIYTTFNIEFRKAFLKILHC
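Agonist mode: compounds alone added to overnight-plated D2 PathHunter cells for 90 min at 37 C, with 57 uM final dopamine (EC100) defining full response. Beta-arrestin recruitment detected by chemiluminescent reagent, read after 1 h at ambient temperature.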
D2 PAM-1: positive allosteric modulators of human D2 dopamine receptor; DiscoveRx D2 beta-arrestin cells, luminescence, 90 min; 100% = 57 uM dopamine signal; potentiation, % (no concentration beside the values); 360,000 compounds, 0.23% hits; AID 624464; in the data active = potentiation above about 50%
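D2 cells co-treated with compound plus 50 nM dopamine (EC20) for 90 min at 37 deg C to detect potentiation. Beta-arrestin recruitment was read as enzyme-fragment luminescence after 1 h at ambient temperature. Full response was set by 57 uM dopamine.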
D2 PAM-2: positive allosteric modulators of human D2 dopamine receptor. P14416. HEK293 T-REx D2, calcium flux, EC20 dopamine potentiation. potentiation, % at 10 µM. 340,000 compounds, 0.34% hits. AID 485347;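 active = potentiation over 3 SD above the plate norm, cut at about 30% in these data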; also: 0% is about no effect
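Cells plated with tetracycline inducer and held overnight at 30 C; calcium dye loaded 30–90 min at room temperature; baseline taken, compound added and read 180 s; EC20 dopamine then added and read 180 s.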
D2 ag-2: D2 dopamine receptor (human) agonism. P14416. HEK293 T-REx D2 cells, calcium flux agonist mode. activation, % at 2 µM. 340,000 compounds, 0.53% hits. AID 485358;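 active = activation over 3 SD above normal in the single-dose calcium agonist read, cut at about 30% in these data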; also: 0% is about no effect
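Tetracycline-induced HEK293 Trex cells with D2 receptor force-coupled to calcium signaling, plated overnight at 30 C and loaded with no-wash calcium dye. Calcium flux read kinetically for 180 s after compound addition; responses flag agonists.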
D2 antagonist: antagonizes the human D2 dopamine receptor. P14416. HEK293 TREx D2 cells, calcium flux, dopamine EC80. inhibition, % at 10 µM. 340,000 compounds, 2% hits. AID 485344; in the data active = inhibition above about 30%; inactive = below that, where a call was filed; also: 0% is about no effect
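In this primary screen, negative modulation is detected by tracking calcium flux after an EC80 dopamine challenge in inducible HEK293 T-REx D2 cells preexposed to test compound for 180 s.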
An asterisk follows results filed as active; x = no result given; ! = repeats disagree.

SMILES	D2 ag-1	D2 PAM-1	D2 PAM-2	D2 ag-2	D2 antagonist
CC(NCc1ccc2c(c1)OCO2)C(=O)N1CCc2ccccc21 (configuration not stated)	-7.1	-39.5	-27.0	-1.2	43.6*
CC1CCCN(CCCNC(=O)c2cn(C)c3ccc(S(=O)(=O)N(C)C4CCCCC4)cc3c2=O)C1 (configuration not stated)	-1.2	-17.2	-14.5	0.4	36.5*
CN1CCN(C(c2cccs2)c2nnnn2Cc2ccc(F)cc2)CC1 (configuration not stated)	-3.1	0.0	8.3	0.0	41.5*
CCN(CC)CC(O)CN1c2ccccc2Sc2ccccc21 (configuration not stated)	7.0	-37.3	-22.0	-0.7	-23.4
Cc1nc2c(-c3ccc(F)cc3)c(C)nn2c(C)c1CCC(=O)N1CCC(Cc2ccccc2)CC1	-7.1	-5.4	3.1	-0.7	-3.1
COc1ccc(CNC(=O)C(C)OC(=O)c2cccs2)cc1 (configuration not stated)	-4.4	1.1	32.8*	-0.2	-3.1
COc1ccc(-c2cc(C(=O)NC(C)c3ccccn3)c3ccccc3n2)cc1OC (configuration not stated)	11.5	6.4	43.8*	0.2	-28.6
Oc1c(Br)cc(Br)cc1CNc1cccc2cccnc12	-0.1	13.8	6.2	3.0	0.7
CN(C)CCCCOc1ccccc1-c1ccccc1	-1.1	-21.2	-28.4	4.1	70.6*
O=C(C1CCCO1)N1CCN(Cc2nc3ccccc3c(=O)[nH]2)CC1 (configuration not stated)	0.1	-11.5	12.6	-2.5	0.9
COc1cccc(NC(=O)C2C3C=CC(O3)C2C(=O)NCc2cccnc2)c1 (configuration not stated)	-2.2	-21.5	-14.9	-0.9	44.1*
OCCC1CN(Cc2cccc3nonc23)CCN1C1CCCCC1 (configuration not stated)	-6.3	-16.0	-13.1	-0.8	37.7*
Cn1c(CN2CCOCC2)c(C#N)c2ccccc21	-0.9	-10.9	0.8	-0.2	1.0
CCCSc1nnc2n(C)c(=O)c3c4c(sc3n12)CCC4	-6.2	11.4	12.9	3.6	40.1*
O=S1(=O)CCOC[C@H](c2ccccc2)N1Cc1ccccc1	-0.9	-5.4	-8.5	0.2	30.2*
COc1ccc(OCCOCCN2CCN(C)CC2)cc1	-2.1	-1.7	-10.5	-0.3	-3.4
COc1ccc(/C=N/OC/C(O)=C(\C#N)c2nc3ccccc3[nH]2)cc1	0.6	0.1	3.2	0.6	4.1
COc1ccccc1N1CCN(CC(=O)c2c(C)[nH]c3cc(C)ccc23)CC1	-3.4	-13.8	-29.8	-0.1	63.9*
O=C(NCc1cccnc1)c1ccc(-c2ccc(Cl)cc2)o1	2.5	-16.9	-16.5	0.4	-18.9
O=c1[nH]c2ccccc2n1CCCN1CCN(C(c2ccccc2)c2ccccc2)CC1	x	x	-27.1	-0.5	83.8*
COc1ccc(Cl)cc1NC(=O)CN(C)C(=O)c1cc2c(F)cccc2s1	5.8	-8.3	-12.3	0.7	30.9*
CC(C)(C)c1ccc(C(=O)CSc2n[nH]c(=O)[nH]c2=O)cc1	-2.7	-1.3	-7.8	0.1	30.7*
Cc1cccc(SC2CCN(Cc3nc(CC4CC4)no3)CC2)c1	2.6	4.8	2.3	1.0	-14.9
Cc1ccc(/C(N)=N/OC(=O)c2ccco2)cc1	4.5	55.7*	-6.9	0.8	-1.7
CC(C)CCN1C(Nc2ccccc2)=NC[C@@H]1CC(C)C	-3.8	-8.9	-24.0	0.4	-1.2
SMILES	D2 ag-1	D2 PAM-1	D2 PAM-2	D2 ag-2	D2 antagonist
COCCNC(=O)/C(C#N)=C/c1ccc(N2CCOCC2)o1	-3.5	-24.8	-0.2	13.4	-12.4
CN(C)S(=O)(=O)c1ccc(C(=O)NCCSc2c(-c3ccccc3)[nH]c3ccccc23)cc1	x	x	-5.7	-0.1	x
CCOc1ccc(N2C(=O)/C(=C/c3cc(OC)c(OC)c(OC)c3)N(CC(=O)OC)C2=S)cc1	-3.9	-1.3	46.5*	1.6	-6.8
CCOC(=O)c1nnn(-c2nonc2N)c1CN1CCCCCC1	0.1	-2.0	-5.8	-0.1	15.3
CCn1cc(C(=O)N2CCc3ccccc3C2)c(=O)c2cc(S(=O)(=O)N3CCCCC3)ccc21	x	x	-21.0	68.1*	-14.1
O=c1c2ccccc2ncn1Cc1ccccc1	-0.4	-5.5	14.1	0.3	12.4
CCn1c(=O)c(C(C)=O)nc2ccccc21	-3.7	-8.1	-1.7	-0.1	32.8*
COc1ccc(C(=O)OC(C)CN2CCN(C)CC2)cc1 (configuration not stated)	-2.0	0.5	-0.5	0.3	-11.7
O=C(NCc1ccco1)C(=O)NCC1OCCN1S(=O)(=O)c1ccc(F)cc1 (configuration not stated)	-0.2	-2.9	4.6	0.6	-18.4
Fc1ccc(CSc2ncnc3c2oc2ccccc23)cc1	3.7	0.0	1.6	2.1	3.7
CCC(C)(C)C1CCC2(CC1)NC(CO)(CO)CO2 (configuration not stated)	0.8	-5.2	-8.5	1.4	-1.3
O=C(Nc1ccccc1)N1CCC(c2ccccc2)C1 (configuration not stated)	1.2	-8.8	6.2	-0.2	-5.5
CCc1ccccc1NC(=O)CN1CCN(C(=O)CN2C(=O)NC3(CCCCC3C)C2=O)CC1 (configuration not stated)	-2.4	1.5	-7.1	-0.7	-5.8
COCCNc1nc(N2CCCCC2)c2cnn(C)c2n1	-3.6	-10.1	35.9*	-0.3	-16.2
O=C(COC(=O)CCN1C(=O)C2CC=CCC2C1=O)NCCc1ccc(F)cc1 (configuration not stated)	-3.1	-5.2	-11.5	0.3	37.1*
Fc1ccc(C2Nc3cccc4cccc(c34)N2)cc1	8.0	-1.2	-1.0	1.2	-4.9
Cc1ccc(S(=O)(=O)c2cc3ccccc3oc2=O)cc1	-4.6	-8.4	0.8	-1.3	13.3
Cc1ncc([N+](=O)[O-])n1Cc1cccc2ccccc12	-1.3	-4.3	8.1	-2.3	9.2
O=C(NC(=S)Nc1cccc(Cl)c1Cl)C1CC1	-0.2	-10.4	-0.6	-0.8	1.1
O=C1C2C3C=CC(C3)C2C(=O)N1c1ccccc1 (configuration not stated)	-2.7	-8.3	x	x	x
COC(=O)c1ccc(/C=C/C(=O)c2ccc(OC)c(OC)c2)cc1	-2.1	-33.0	-5.2	0.8	-10.5
COc1ccc(CNC(=O)CCc2c(C)nc3cc(-c4ccccc4OC)nn3c2C)cc1	-6.1	-18.5	3.3	-0.3	-0.8
CCCC(=O)CN1C(=O)C2(OCCO2)c2ccccc21	-0.6	-17.0	36.0*	0.4	-12.8
CCOC(=O)CN(C(=O)CSc1nnc2c(n1)[nH]c1c(C)cc(C)cc12)c1ccccc1	x	x	-22.0	0.6	60.8*
CCN(CC)S(=O)(=O)c1ccc(OCC(=O)NCc2ccccc2)cc1	0.4	2.3	-6.1	0.1	-5.8

From PubChem
